According to ChEMBL document CHEMBL3988442, “University of Dundee, Small-Polar-MMV Screening Library” (2021):
In all, about 48,000 compounds went through this assay and about 13,000 (27%) showed an effect of 50% or more. Some of the results follow.

System: Wolbachia pipientis
Experiment: Anti-Wolbachia Cell-Based Screen
Format: functional
Design: scale not given: in the data most compounds retested in dose-response had high values
Conditions: 5 µM

SMILES | Percent Effect
Cc1nc2c(c(C)c1CC(=O)NCc1cccs1)c(=O)[nH]n2C | 165.2%
CNC(=O)CCCNc1cc(C)nc2cc(C)nn12 | 1.816%
O=C(O)C(F)(F)F.O=C1CO[C@@H]2CN(C3CCOCC3)C[C@H]2N1Cc1cccc(F)c1 | 2.353%
CC(c1cccc(-c2ncccc2C#N)c1)N(C)C (stereo not drawn) | 104.1%
CC(C)c1n[nH]c(C(=O)Nc2ccnn2C(C)C)c1Br | -14.02%
Cc1ccccc1C(=O)NCC(O)c1ccc(F)c(F)c1 (stereo not drawn) | -57.78%
CC1c2ncc(COCC3CCCC3)n2CCN1S(=O)(=O)N(C)C (stereo not drawn) | -21.16%
CC(C)(O)CCc1cccc(C(=O)N2CCC3(CCO3)CC2)c1 | 8.25%
O=C(CCC1CCN(C(=O)c2csnn2)CC1)NCc1cccc(Cl)c1 | -4.206%
CCNC(=O)NC1CN(Cc2ccccc2N(C)C)C[C@@H]1OC (stereo partly drawn) | 0.7877%
N#CCCCS(=O)(=O)N1CCC(CSc2ccccc2)C1 (stereo not drawn) | -3.001%
Cc1cc(C(=O)N2CCOC[C@H](Oc3cnccn3)C2)c(C(F)(F)F)o1 | 1.166%
COc1ccccc1C1(CNc2cc(C(=O)N(C)C)ccn2)CC1 | -1.454%
Cc1ccc(N2CC[C@H]3OCC[C@@]3(C(=O)N3CCCC3)C2)nn1 | 99.3%
CCSc1ccc(C(=O)N2CCCCC2C(=O)N2CCCC2)cn1 (stereo not drawn) | 151.8%
CCOc1cc(F)ccc1NC(=O)N(C(C)CS(C)(=O)=O)C1CC1 (stereo not drawn) | -6.232%
O=C(O)C(F)(F)F.O=C(c1ccsc1)N1CCO[C@@H]2CN(Cc3ccccn3)CC[C@@H]2C1 | 3.038%
CC(C)CNC(=O)[C@H]1CCS(=O)(=O)[C@@H]2CN(Cc3cccnc3)C[C@H]12 | 94.11%
NC(=O)c1ccc(OCCCN2CCC3(CC2)OCCCC3O)cc1 (stereo not drawn) | 101.3%
NC(=O)NCCC(=O)N1CCC(c2cc(Cc3ccccc3)n[nH]2)CC1 | -24.35%
Cc1nc(CN(C)Cc2csc(-c3cccs3)n2)co1 | -5.147%
COCCC(=O)NCC1Cn2nnc(-c3cccc(F)c3)c2CO1 (stereo not drawn) | -4.513%
CN(CC1Cc2ccccc2CN1C)C(=O)CSc1nccn1C (stereo not drawn) | -6.855%
Cc1ncsc1CN1CCOC(C)(C(=O)N2CCOCC2)C1 (stereo not drawn) | 106.3%
CC1CN(C(=O)c2ccc(C(N)=O)cc2)c2ccc(F)cc2O1 (stereo not drawn) | -13.6%
O=S(=O)(c1ccccc1)N1CCCCC1c1cc[nH]n1 (stereo not drawn) | 7.34%
COc1ccc(COCC(O)CNC(=O)c2cc(C)cc(C)c2)cc1 (stereo not drawn) | 13.74%
Cc1nc(CN(C)C2CCN(Cc3nnc(C4CC4)o3)C2)no1 (stereo not drawn) | 115.8%
